Results from PubChem BioAssay AID743279 (National Center for Advancing Translational Sciences (NCATS), 2014).
Among all 360,000 compounds or so, about 17,000 (4.7%) were called active. Inconclusive results (about 5%) are left out. Rule as the data show it: active = activity change below about -50%; inconclusive = mostly about -30% to -49%; inactive = weaker than that. The list comes from a sample in which actives are over-represented; it also holds similar structures and randomly drawn compounds.

Experiment: qHTS for Inhibitors of Inflammasome Signaling: IL-1-beta AlphaLISA Primary Screen
Conditions: THP-1 LPS/ATP IL-1B secretion, 16 h; at 57.5 µM, hits give low values
Method in brief: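 Secreted IL-1B measured by AlphaLISA bead assay after 16 h compound exposure of THP-1 cells; compounds (final up to 57.5 uM) added 1 h before LPS (250 ng/mL) and ATP (1.25 mM) stimulation; lower signal means less secretion.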
% is scaled to controls: 0 for no effect and ±100 for the full control effect.

Activity change, active:
CCC(C)(C)c1ccc(OCC(=O)N(C)C)c(C(C)(C)CC)c1 -90.9%
CC(=O)Oc1c(C(=O)c2nnc(C)o2)c(=O)n(Cc2ccccc2)c2ccccc12 -63.6%
NS(=O)(=O)c1ccc(CNC(=O)c2cccc(Oc3ccccc3)c2)cc1 -74.2%
S=C(c1ccc(-c2ccccc2)o1)N1CCCCC1 -56.6%
COc1cc(CNC2CCCC2)c(Br)cc1OCc1ccccc1 -92.7%
Cc1cc(C)c2c(n1)nn1c(-n3ccnc3)cc(C)nc21 -75.6%
CC(=O)Oc1ccc(N(C(C)=O)S(=O)(=O)c2ccc3ccccc3c2)cc1Br -50%
CSCCC(NC(=O)c1ccccc1)C(=O)N1CCN(Cc2ccc(Cl)cc2)CC1 (configuration not stated) -78.1%
CCCCNC(=O)C(C)N(CCN(C)C)C(=O)CCCCCN1C(=O)NC(c2ccc(Cl)cc2)C(C(=O)OCc2ccccc2)=C1C (configuration not stated) -52.2%
COc1ccc(CC2c3cc(OC)c(OC)cc3CC[N+]2(C)CCC(=O)OCCCCCOC(=O)CC[N+]2(C)CCc3cc(OC)c(OC)cc3C2Cc2ccc(OC)c(OC)c2)cc1OC (configuration not stated) -63.5%
CC1CCCC(C)N1C(=O)CN1CCN(c2nc(-c3ccc(F)cc3)cs2)CC1 (configuration not stated) -52.3%
COc1ccc(CN2CCC(n3nccc3NC(=O)CCCc3ccccc3)CC2)cc1C -65%
COc1ccc(-c2csc(Nc3ccc(O)cc3)n2)cc1 -79.3%
COc1ccc(-c2nc3cc(C)ccn3c2NC2CCCCC2)cc1SC1CCCCC1 -85%
CC(=O)c1ccc(NC(=O)c2sc3nc4n(c(=O)c3c2C)CCCCC4)cc1 -59.8%
COc1ccc(-c2nn3c(-c4ccccc4)nnc3s2)cc1OC -54.1%

Activity change, inactive:
Cc1ccc(CS(=O)Cc2ccc(C(=O)N3CCOCC3)o2)cc1 (configuration not stated) 41.9%
CCOC(=O)[C@]12CCC=C1N(Cc1cccc3ccccc13)C(=O)[C@H](CC(=O)NCc1cccc(C(F)(F)F)c1)C2 -21.1%
CNC(=O)N1c2ccccc2C=Cc2ccccc21 0%
Nc1cc(=O)n(Cc2ccccc2)c(=O)n1Cc1ccccc1 -0.791%
COc1ccc(-c2nnc(SC(C)C(=O)NC3CC3)o2)cc1 (configuration not stated) -5.66%
CCc1nc2ccc(C(=O)Nc3cccc(OC)c3)cn2c1N(CCC(C)C)CCN(C)C 30.7%
CCC(C)C1(C2CCCC2)NC(=O)NC1=O (configuration not stated) -5.19%
CCOC(=O)C1CCCN(C(=O)C2CCN(S(=O)(=O)c3ccc(Cl)c(C(F)(F)F)c3)CC2)C1 (configuration not stated) 16.1%
O=C(NC1CCCCCC1)C1CCN(C(=O)c2ccc(Cl)cc2)CC1 9.37%
COc1ccc(S(=O)(=O)N(C)C[C@H]2OCc3cnnn3CCCC(=O)N([C@H](C)CO)C[C@H]2C)cc1 -20%
CN(CC(=O)O)C(=O)c1ccccc1 19.1%
CC(C)CC(CO)N1CCN(C(=O)c2ccc(Cl)cc2Cl)CCC1=O (configuration not stated) 4.74%
CCOc1ccc(C(C)C)cc1S(=O)(=O)n1nc(C)cc1C 0%
Nc1nc(NCC2CCCO2)nc(Nc2ccccc2F)c1[N+](=O)[O-] (configuration not stated) 0%
CC(C)C(NC(=O)OCc1ccccc1)C(=O)OCC(=O)N1C(C)CCCC1C (configuration not stated) -2.86%
COc1ccc(-c2cnc3c(c2)C(=O)N([C@H](C)CO)C[C@@H](C)[C@H](CN(C)Cc2ccccc2)O3)cc1 -26.2%
Nc1nc2c(ncn2[C@@H]2O[C@H](CNS(=O)(=O)N3CCc4ccccc4C3)[C@@H](O)[C@H]2O)c(=O)[nH]1 0.653%
NC(=O)C1(Nc2ccccc2Cl)CCCC1 -1.93%
CCOC(=O)[C@]12CCC=C1N(CCC1=CCCCC1)C(=O)[C@H](CC(=O)NCc1ccc(C)o1)C2 13.9%
COc1cc(OC)c(C(=O)NC2CC(C)(C)NC(C)(C)C2)cc1OC 0%
O=C(C(Cc1ccccc1)n1cccc1)N1CCN(C2CCCCC2)CC1 (configuration not stated) 8.33%
CC(=O)Nc1ccc(-c2ccnc3c2CC(C(=O)NC(C)C)O3)cc1 (configuration not stated) -17%
C#CCOc1ccccc1/C=C1/C(=O)ON=C1C -15%
O=C(NCc1ccccn1)[C@@H]1CCCN1C(=O)[C@@H]1CCCN1C(=O)c1ccccc1 0%
CCOc1ccc(OCc2ccc(C(=O)N(C)c3ccccc3)o2)cc1 -7.29%
O=C(NCc1ccccc1)c1onc(CSc2nc3ccccc3[nH]2)c1C(=O)NCc1ccccc1 -5.65%
CC1(C)C2CCC1(C)C(OC(=O)c1ccc(O)cc1)C2 (configuration not stated) 9.54%
COC(=O)c1c(C)[nH]c(C(=O)/C=C/c2ccc(Cl)cc2)c1C -3.64%
CCOC(=O)C1(CCOc2ccccc2)CCN(Cc2cc(OC)c(O)cc2Cl)CC1 -22.4%
COc1ccccc1NC(=O)C(CC(=O)O)Cc1cc(C)cc(C)c1 (configuration not stated) 14.1%
CC(=O)c1cccc(-c2cnc3c(NC=O)cc(-c4ccc(N(C)C)cc4)cn23)c1 51.7%
CCOC(=O)CSc1ccccn1 3.79%
COc1ccc(S(=O)(=O)N[C@@H]2C=C[C@@H](CC(=O)N3CCc4ccccc4C3)O[C@@H]2CO)cc1 12.3%
CC(C)(C)n1nnnc1C(c1ccc2ncccc2c1)N1CCSCC1 (configuration not stated) -23.4%
COC(=O)c1ccc(N2CCOCC2)c(NC(=O)c2ccc3c(c2)OCCO3)c1 18.4%
CCOC(=O)c1sc(NC(=O)CCN2CCOCC2)c(C(=O)OCC)c1C 0%
C=CCC[C@H](Cc1ccc(F)cc1)C(=O)OC[C@H](C)NC(=O)[C@H](CC=C)CC(=O)N(CCO)Cc1ccccc1 -17.2%
Cc1ccc(C(=O)CSc2ccccc2C(=O)O)cc1 5.18%
COc1cc(OC)cc(C(=O)NCCSCc2ccc(Cl)cc2)c1 0.652%
CCN1CCN(C(=O)C2CCN(S(=O)(=O)c3cc(Cl)ccc3Cl)CC2)CC1 24.2%
Cc1ccc(-c2c(N)nc3ncccn23)cc1 7.85%
O=C(COc1ccc(Cl)cc1)N1CCN(c2cccc(C(F)(F)F)c2)CC1 -4.57%
O=C1CCC/C=C\C[C@@H](CC(=O)N(CCO)Cc2ccccc2)C(=O)NCCO1 36.5%
C[C@H](O)[C@@H]1C(=O)N2CCc3ccc(N4CCOCC4)cc3[C@@H]2C[C@@H]1N(C)C(=O)C(C)(C)C 0%
O=C1C(=O)N(c2ccccc2)C(c2ccccc2)C1c1ccccc1 (configuration not stated) 5.18%
Cc1ccc(CNC(=O)C2CCN(S(=O)(=O)c3ccc4nc5c(c(C(=O)O)c4c3)CC(C)CC5)CC2)cc1 (configuration not stated) 1.65%
OCCN1CCN(CCO)C1=S 15.9%
Cc1cn([C@H]2C[C@H](O)[C@@H](/C=C/C(=O)NCCCc3ccccc3)O2)c(=O)[nH]c1=O -16.4%
COc1ccc(OC)c(NC(=O)N[C@H](Cc2ccccc2)C(=O)NN)c1 -13.5%
O=c1oc2c(CN3CCCCC3)c(O)ccc2c2c1CCCCC2 11%
CN(C)C(CNC(=O)c1ccc(OCc2cn3ccccc3n2)cc1)c1ccco1 (configuration not stated) 3.62%
O=C(C1CCCO1)N1CCN(C(=O)C23CC4CC(CC(C4)C2)C3)CC1 (configuration not stated) 9.67%
CCOc1ccc(OCc2cccc(C(=O)N(CC)CC)c2)cc1 0%
CC(=O)Nc1nc2ccccc2n1Cc1ccc(C)cc1 -12.8%
COCCNC(=O)C1CCCN(Cc2ccccc2Cl)CC1 (configuration not stated) 21.5%
CCNC(=O)C1CCCN(C(=O)c2ccc(OC)cc2OC)CC1 (configuration not stated) 5.59%
C=CCNc1nc(N)c([N+](=O)[O-])c(NC2CCCCC2)n1 66.3%
O=C(COC(=O)/C=C/c1ccc(OC(F)F)cc1)NC1CCCCC1 17.5%
CC(=O)Nc1ccc(C=Cc2ccc([N+](=O)[O-])cc2)cc1 -18.6%
Cc1ccccc1NC(=O)Cc1nc(COC(=O)c2ccc(C(F)(F)F)cc2)cs1 -4.36%
c1ccc(-c2ccccc2OCCN2CCCCC2)cc1 -0.581%
Cc1ccccc1Cn1c(C)c(C(=O)NCc2cccc(C(F)(F)F)c2)sc1=O -29.1%
CCn1c(=S)[nH]c2cc(S(=O)(=O)N3CCOCC3)ccc21 46.6%
Cc1ccc(NC(=S)N2CCCC(c3ccccc3)=N2)cc1 -20.4%
Clc1ccc2nc(-c3ccccc3)nc(C(Cl)Cl)c2c1 42.9%
O=C(CSc1ccccc1F)NC1CCS(=O)(=O)C1 (configuration not stated) -10.4%
O=C1NC(O)CCN1C1CC(O)C(CO)O1 (configuration not stated) 0%
COc1cccc(CN(C)CC(=O)NCc2ccccc2Cl)c1OC 1.26%
CCCS(=O)(=O)NC(=O)C1(C)CCN(C(=O)c2sccc2C)C1 (configuration not stated) 6.04%
Cc1ccc(S(=O)(=O)N2CCC(=O)N([C@H](COCc3ccccc3)C(C)C)CC2)cc1 29.8%
O=C1CCC/C=C/C[C@@H](CC(=O)N(CCO)Cc2ccccc2)C(=O)NC[C@H](c2ccccc2)O1 -15.8%
COCCSc1nnc(NC(=O)CCS(=O)(=O)Cc2ccccc2)s1 1.75%
COc1ccc(NC(=O)CN2C(=O)NC(C)(c3ccccc3)C2=O)cn1 (configuration not stated) 12.7%
Nc1ncnc2c1ncn2[C@@H]1O[C@H](C(=O)N2CCCN(Cc3ccccc3F)CC2)[C@@H](O)[C@H]1O 2.81%
COc1ccc(OCCNS(=O)(=O)Cc2ccccc2)cc1 5.88%
CCOC(=O)C1=CC[C@@H](c2ccccc2)N(S(=O)(=O)c2ccc(C)cc2)[C@H]1c1cccc(OC)c1 2.13%
